{"source": "PubChem BioAssay (NCI)", "note": "This is part of a sample that, as a whole, favours compounds with a hit. Of some 79,000 tested, about 15% had one in any assay. A number with no mark means an inactive call. Activity calls are given as the source filed them. Rule as the data show it: active = growth inhibition above about 70%; inactive = the rest.", "data": [{"test": "NCI Yeast Anticancer Drug Screen. Data for the mlh1 rad18 strain (AID 175)", "conditions": "S. cerevisiae mlh1 rad18 strain growth inhibition; at 50.0 µM; hits give high values", "outline": "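A repair-deficient yeast strain is exposed to test compound, and growth is scored relative to vehicle-treated controls.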", "values": [{"smiles": "O=C(O)c1ccccc1C(=O)Nc1ccc2ccccc2c1", "growth inhibition": "18.9%"}, {"smiles": "O=[N+]([O-])c1ccc(N/N=C2\\CCC3CC23)c([N+](=O)[O-])c1", "note": "(stereo not given)", "growth inhibition": "-21.9%"}, {"smiles": "CCOC(=O)c1c(C)[nH]c(-c2csc(N)n2)c1C", "growth inhibition": "-14.8%"}, {"smiles": "Cc1cccc(C)c1C", "growth inhibition": "-15.1%"}, {"smiles": "Cc1cc(N)c(N=Cc2ccccc2[N+](=O)[O-])cc1C", "growth inhibition": "20.9%"}, {"smiles": "CN(C)Cc1cccc(C(F)(F)F)c1C(O)c1ccccc1", "note": "(stereo not given)", "growth inhibition": "-14.7%"}, {"smiles": "Nc1ccc2cc(S(=O)(=O)O)cc(S(=O)(=O)O)c2c1", "growth inhibition": "31.8%"}, {"smiles": "Nc1nc2c(nnn2-c2ccc(Cl)cc2)c(=O)[nH]1", "growth inhibition": "-6.25%"}, {"smiles": "C(=C\\C1OCCO1)/c1ccccc1", "growth inhibition": "-3%"}, {"smiles": "COc1cccc2c1CCC1=CC(=O)CCC12C", "note": "(stereo not given)", "growth inhibition": "-0.65%"}, {"smiles": "O=C(NC(=O)c1c(F)cccc1F)Nc1ccc(Cl)nc1", "growth inhibition": "10.1%"}, {"smiles": "CC1=C/C(=N/Nc2ccc([N+](=O)[O-])cc2[N+](=O)[O-])CC(C)(C)C1", "growth inhibition": "3.5%"}, {"smiles": "COC1(OC)CC2C(=O)N(Cc3ccccc3)C1C(S(=O)(=O)c1ccccc1)C2C(C)S(=O)(=O)c1ccccc1", "note": "(stereo not given)", "growth inhibition": "5%"}, {"smiles": "CC(=O)N/C(=C\\c1ccccc1)C(N)=O", "growth inhibition": "1.55%"}, {"smiles": "CCCn1cnc2c(SCC(=O)O)nc(N)nc21", "growth inhibition": "-8.9%"}, {"smiles": "c1ccc(-c2ccc3c4ccccc4ccn23)cc1", "growth inhibition": "23.9%"}, {"smiles": "O=S(=O)(Nc1ncccn1)c1ccc(N=NSC2=NC=NC3=NC=NC32)cc1", "note": "(stereo not given)", "growth inhibition": "11.8%"}, {"smiles": "CC[CH2][Sn]([CH2]CC)([O]C(=O)c1cccnc1SC)[O][Sn]([CH2]CC)([CH2]CC)[O]C(=O)c1cccnc1SC", "growth inhibition": "82.1% (active)"}, {"smiles": "CC(=O)c1cccc(NC(=O)Nc2cccc(O)c2)c1", "growth inhibition": "-0.25%"}, {"smiles": "C#CCN(Cc1ccc2nc(-c3ccccc3)c(Cl)nc2c1)c1ccc(Cl)c(Cl)c1", "growth inhibition": "-18.2%"}, {"smiles": "O=C(NCC1(O)CCCCC1)c1ccccc1", "growth inhibition": "1.3%"}, {"smiles": "NC(CCC(N)C(=O)O)C(=O)O", "note": "(stereo not given)", "growth inhibition": "-18.1%"}, {"smiles": "COc1cc(CSCC(=O)O)ccc1O", "growth inhibition": "-23.8%"}, {"smiles": "O=c1[nH]c2nc3ccccc3c(=O)n2/c1=C/c1ccc(Cl)cc1", "growth inhibition": "-17.2%"}, {"smiles": "C=CC1=C(C)C2=NC1=CC1=NC(=CC3=C(C)C4=C(O)C(C(=O)OC)C(=C5NC(=C2)C(C)C5CCC(=O)OC/C=C(\\C)CCCC(C)CCCC(C)CCCC(C)C)C4=N3)C(CC)=C1C", "note": "(stereo not given)", "growth inhibition": "-20.9%"}, {"smiles": "NC(N)=NC(=O)c1ccccc1", "growth inhibition": "12.9%"}, {"smiles": "CC(=O)Nc1ccc(C(=O)NN2C(=O)C(Cl)C2c2ccc(Cl)cc2)cc1", "note": "(stereo not given)", "growth inhibition": "-43.5%"}, {"smiles": "COc1cc([N+](=O)[O-])cc(C=O)c1O", "growth inhibition": "11.7%"}, {"smiles": "O=C(O)C1CCCCC1C(=O)Nc1nc2ccccc2[nH]1", "note": "(stereo not given)", "growth inhibition": "-10.6%"}, {"smiles": "CSc1nc2nc[nH]c(=O)c2[nH]1", "growth inhibition": "-2.5%"}, {"smiles": "CCSC(OC(C)=O)C(Nc1ccc([N+](=O)[O-])cc1[N+](=O)[O-])C(OC(C)=O)C(OC(C)=O)C(COC(C)=O)OC(C)=O", "note": "(stereo not given)", "growth inhibition": "24.9%"}, {"smiles": "CC(C)N(CCN1CCCCC1)c1ccccn1", "growth inhibition": "14.9%"}, {"smiles": "CN(C)c1ccc(N=Nc2ccc(S(=O)(=O)O)cc2)cc1.CN(C)c1ccc(N=Nc2ccc(S(=O)(=O)O)cc2)cc1.[NH-]C1CCCCC1[NH-].[Pt+2]", "growth inhibition": "3.55%"}, {"smiles": "COC(=O)C1CSC(C)(C)N1", "note": "(stereo not given)", "growth inhibition": "4.35%"}, {"smiles": "O=C(Oc1c(Br)cc(Br)cc1C(=O)Oc1ccccc1)C(=O)Oc1c(Br)cc(Br)cc1C(=O)Oc1ccccc1", "growth inhibition": "32.6%"}, {"smiles": "ClCC1COC(CCc2ccccc2)O1", "note": "(stereo not given)", "growth inhibition": "7.7%"}, {"smiles": "COc1ccc(C(C)c2cc(OC)c(OC)cc2OC)cc1", "note": "(stereo not given)", "growth inhibition": "37.8%"}, {"smiles": "COc1cc(CCCCC(=O)O)cc(Br)c1OC", "growth inhibition": "-3.85%"}, {"smiles": "CC1CN1C(=O)Nc1cccc2c(NC(=O)N3CC3C)cccc12", "note": "(stereo not given)", "growth inhibition": "-2.45%"}, {"smiles": "Nc1ccc(S(=O)(=O)/N=C(\\NS(=O)(=O)c2ccc(N)cc2)c2ccccc2)cc1", "growth inhibition": "1.45%"}]}]}
